# DAX1 inh-1 – NR0B1 (DAX1) inhibition; inhibition, % at 6.75 µM; P51843; HEK293 Gal4-DAX1 luciferase reporter, luminescence; 340,000 compounds, 0.99% hits;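 active = inhibition above the mean over all tested compounds plus 3 SD, cut at about 4.2% in these data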;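 also: 0% = DAX1-transfected cells with DMSO and 100% = empty-vector control cells with DMSO; inhibition shows as a rise in luminescence from relieved DAX1 repression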
# Target sequence (P51843 207-470 limits assumed): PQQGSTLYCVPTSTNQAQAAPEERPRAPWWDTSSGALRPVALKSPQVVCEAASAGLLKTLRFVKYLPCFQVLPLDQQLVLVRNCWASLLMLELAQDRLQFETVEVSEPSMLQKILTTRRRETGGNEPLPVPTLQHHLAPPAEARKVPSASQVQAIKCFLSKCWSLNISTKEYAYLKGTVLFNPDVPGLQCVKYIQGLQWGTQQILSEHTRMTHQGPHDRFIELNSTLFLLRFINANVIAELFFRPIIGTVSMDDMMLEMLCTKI
# DAX1 inh-2 – blocks DAX1 repression of SF-1 activated StAR promoter. inhibition, % at 6.8 µM. HEK293T StAR-luciferase reporter, SF-1/DAX-1 repression relief. AID 652010. 370,000 compounds, 1.1% hits;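 active = inhibition above the mean over all tested compounds plus 3 SD, cut at about 3.6% in these data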;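 also: 0% = DAX-1 cells with DMSO and 100% = cells lacking DAX-1 with DMSO; higher inhibition means more luminescence from relief of DAX-1 repression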
# hgDAF12 agonist – hgDAF-12 agonism, primary luciferase screen | HEK293 GAL4-hgDAF12 UAS-luciferase reporter, agonist luminescence; normalized to butyrate control | activation, % at 6.8 µM | 370,000 compounds, 1.8% hits;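 active = activation above a cutoff set at the mean of all screened compounds plus 3 SD, cut at about 10% in these data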;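 also: 0% = DMSO wells and 100% = sodium butyrate wells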
# ssDAF-12 act – activators of S. stercoralis DAF-12 nuclear receptor. activation, % at 6.8 µM. HEK293 ssDAF-12/GRIP1 lit1-tk-luc reporter, luminescence; % of 3 µM dafachronic acid response. 370,000 compounds, 1% hits;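 active = activation above the mean over all tested compounds plus 3 SD, cut at about 0.9% in these data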;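 also: 0% = DMSO-only wells and 100% = 3 µM delta7-dafachronic acid wells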
# hcDAF-12 act – H. contortus DAF-12 activation, primary screen | HEK293 hcDAF-12 lit1-tk-luc reporter, luminescence; 0% DMSO, 100% Δ7-dafachronic acid | activation, % at 6.8 µM | 370,000 compounds, 1.4% hits | AID 652067;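 active = activation above the mean of all tested compounds plus 3 SD, cut at about 5.5% in these data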;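 also: 100% = response to 3 µM Δ7-dafachronic acid high control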
# An asterisk follows results filed as active; . = no result shown. A selection: hits, their analogues and other compounds. The true share with any hit is near 4.1%.
SMILES,DAX1 inh-1,DAX1 inh-2,hgDAF12 agonist,ssDAF-12 act,hcDAF-12 act
CCCCN(C(C)=O)C1CC(=O)N(c2ccc(OCCC)cc2)C1=O (stereo not given),8.6*,0.1,0.9,-0.8,-0.2
O=C(Nc1ccc2c(c1)OCO2)Nc1ccccn1,1.1,2.0,12.2*,-0.1,2.4
CC(C)N1CCN(Cc2cc3ccccc3[nH]2)CC1CCO (stereo not given),0.7,0.1,3.7,1.1*,3.0
NC(=O)C1CC(=O)N(c2ccc(OCc3ccc(F)cc3)cc2)C1 (stereo not given),4.7*,1.4,9.8,0.0,0.7
CC(NC(=O)CN1C(=O)NC2(CCCCC2)C1=O)c1ccc(S(N)(=O)=O)cc1 (stereo not given),-1.1,3.9*,0.3,-0.9,1.4
Cc1ccc(Cc2c(-c3ccc(C)cc3)nc3ccc(Br)cn23)cc1,3.1,2.6,8.6,-0.1,4.6
CCC(=O)NC(c1ccc(N(C)C)cc1)c1c(O)ccc2ccccc12 (stereo not given),0.2,0.3,1.5,-0.5,6.3*
Cn1nccc1C(=O)Nc1ccc(Cl)cc1,-0.1,0.8,1.4,-0.4,0.1
COc1ccc2sc(NC(C)=O)nc2c1,2.3,3.3,11.3*,-0.4,1.9
CCCC1CCC2(CCCN2CCOC(=S)Nc2ccccc2)CC1 (stereo not given),.,.,2.5,-1.9,-2.7
CCCOc1ccc(N2C(=O)CC(N(CCCO)C(=O)CC)C2=O)cc1 (stereo not given),1.1,0.0,0.1,-1.0,-1.7
Cc1ccc(C)c(CN2CCC(CNC(=O)Nc3ccc(Cl)cc3)CC2)c1,6.2*,-0.3,1.1,-1.0,-1.0
CC(=O)OCCN1c2ccccc2Sc2cnccc21,-0.4,0.1,10.7*,-1.1,-2.4
O=C(O)COc1ccc2c(c1)O/C(=C\c1cccs1)C2=O,0.4,0.1,2.6,-0.1,-0.1
C=CC(C)N1C(=O)S/C(=C\c2ccc(N3CCOCC3)cc2C)C1=O (stereo not given),1.8,0.6,7.1,-0.8,1.4
Cc1ccc(NC(=O)COC(=O)c2ccco2)cc1,-0.3,0.2,-2.8,-1.4,0.6
CCCCN=Cc1sc2ccc(OCC)cc2c1O,0.0,-0.3,3.5,-1.0,0.1
Cc1cc(C)nc(NC(=S)NC(=O)c2ccccc2)n1,1.7,0.3,0.9,0.2,-0.5
O=C(COC(=O)c1ccc(Sc2ncn[nH]2)c([N+](=O)[O-])c1)Nc1cccc(Cl)c1F,.,-0.7,-0.2,-1.1,1.9
CC(=O)c1cc(-c2ccccc2)n(CC(=O)NCc2ccccc2)c1C,.,-1.5,0.3,-1.3,-3.1
CN(C)CCCNc1nc2cc(-c3ccc4c(ccn4C)c3)sc2c(=O)n1C,.,2.1,11.8*,-0.7,3.1
Cc1ccc(S(=O)(=O)N2CCC(C(=O)Nc3nnc(-c4ccc(F)cc4)s3)CC2)cc1,0.6,-0.2,0.5,-1.3,6.5*
CC(=O)c1cc(-c2ccccc2)n(CC(=O)NCc2ccc(F)cc2)c1C,.,-0.7,-0.8,-1.5,-3.2
Cn1c(C(=O)NCCCN2CCOCC2)cc2c(=O)n(C)c3ccccc3c21,2.5,1.4,-2.0,-1.1,-0.8
CC1=NN(C(N)=S)C(=O)C1N=Nc1ccc(Cl)cc1 (stereo not given),2.5,1.3,11.3*,0.4,5.1
SMILES,DAX1 inh-1,DAX1 inh-2,hgDAF12 agonist,ssDAF-12 act,hcDAF-12 act
CCOC(=O)N1CCN(C(=O)C[C@@H]2C[C@]3(C(=O)OCC)CCC4=C3N(CCC4)C2=O)CC1,.,-0.7,1.5,-1.4,-0.4
Oc1ccc(-c2nnc(SCC3CCCCC3)o2)cc1,0.8,3.4,10.6*,-0.5,0.6
CCCCN(C(=O)c1ccc(S(=O)(=O)N(C)c2ccccc2)cc1)c1c(N)n(CCC)c(=O)[nH]c1=O,0.8,4.4*,0.9,-1.0,0.2
COC(=O)Nc1nnc(/C=C/c2ccc(OC)cc2)s1,2.2,1.1,8.3,-0.5,3.2
O=C(Nc1ccc(F)cc1)c1cccc2c1C(=O)N(CC1CCCO1)C2 (stereo not given),4.2*,2.2,1.0,-1.1,-3.9
COc1cc(/C=N/NC(N)=S)ccc1OCc1ccc(C)cc1,-2.4,-1.2,10.6*,-1.2,2.1
C/C(CC(=O)NC(C)(C)C)=N\NC(=O)c1ccccc1N,4.7*,3.2,9.6,0.0,2.2
Cc1ccccc1C(=O)NC[C@@H]1CCCN2CCCC[C@H]12,4.5*,-0.3,-1.7,-1.5,2.4
O=C(NCc1ccccc1)C(c1cc2ccccc2o1)n1c(=O)c(-c2ccccc2)nc2ccccc21 (stereo not given),.,3.8*,5.4,0.5,4.1
C#CCNC(=O)C[C@H]1C[C@@]2(C(=O)OC)C(=C[C@H](COCc3ccccc3)O[C@@H]2C)N(Cc2cccc3ccccc23)C1=O,.,-0.7,-2.7,-1.8,-3.3
CN(CCOC(=O)c1cc2ccccc2o1)C1CN(Cc2cn(Cc3ccc([N+](=O)[O-])cc3)nn2)S(=O)(=O)C1 (stereo not given),.,-0.3,3.0,-0.9,0.9
CC(C)c1[nH]nc2c1C(c1ccccc1)N(Cc1ccccc1)C2=O (stereo not given),.,0.2,-3.0,-1.1,-0.4
COC(=O)C[C@@H]1CC[C@@H]2[C@H](COc3ccc(NC(=O)Nc4c(C)noc4C)cc3C(=O)N2C)O1,.,0.6,0.8,-1.4,1.8
N#Cc1ccc(-c2nc3ccc(Cl)cn3c2Cc2ccsc2)cc1,.,0.9,5.1,-1.1,1.1
COC(=O)c1cc(=O)n(Cc2cccs2)c(=Nc2ccccc2)s1,4.3*,-1.0,-0.3,-0.8,-1.2
COCC1CCCCN1C(=O)c1ccc(OC2CCN(Cc3ccccn3)CC2)cc1 (stereo not given),0.0,-0.2,-0.5,-1.1,-0.6
CCOC(=O)CC[C@H]1CC[C@]2(CCCN(C(=O)c3ccc4ccccc4n3)C2)O1,.,-0.5,-0.6,-1.4,0.4
CCOc1ccccc1Nc1cc(C)nc2nnnn12,0.5,0.2,-1.2,1.0*,1.4
Cc1nnc(NCc2ccco2)s1,0.3,-0.1,0.5,-0.8,-0.6
N#CC1C(C#N)N2CCCN2C1c1ccc(Cl)cc1 (stereo not given),-1.3,-0.5,1.6,0.1,5.8*
NC(=O)CSc1nnc(Cn2c(=O)sc3ccccc32)n1CCc1ccccc1,4.5*,0.2,-1.6,-1.1,-0.5
Cc1ccc(-c2nnc(-c3cccs3)o2)cc1,1.8,4.4*,10.6*,1.4*,8.8*
Cn1c(=O)c(Oc2ccc(Cl)cc2)c(O)c2ccccc21,-0.6,0.6,-0.1,1.1*,1.1
CCn1c(=O)c(C(=O)NNS(=O)(=O)c2ccc(C)cc2)c(O)c2ccccc21,0.0,0.0,-1.1,-0.4,2.7
CCc1ccc(Nc2nnc(SCC(=O)NCCN3C(=O)CSC3=O)s2)cc1,-0.8,1.4,12.1*,-0.4,2.3
O=C(NCc1ccccc1)C(c1ccncc1)n1c(=O)c(-c2ccccc2)nc2ccccc21 (stereo not given),.,0.0,4.0,-0.7,-0.1
